In PubChem BioAssay AID652040 (Broad Institute, 2013):
Entries with a potency or affinity are not part of this list. The source made the active and inactive calls.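 Rule for the calls: active = falling luciferase signal whose fitted half-maximal concentration is at most twice the top tested dose; inconclusive = flat inhibition between 30 and 70% or a poor curve fit; inactive = the rest.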

assay: off-target signal loss in HeLa-CEM21 co-culture – HeLa F-luc CTL cells, cherry-picked, counter-screen for HIV-1 Env fusion inhibitor project, dose response (AID 652040); details: HeLa-F-luc CTL cells with CEM21, firefly luciferase counterscreen; series mostly up to 35 µM; activity change, negative = inhibition: at the top concentration;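 note: 0% = median of neutral control wells and -100% = doxycycline 40 µg/mL wells; more negative values mean stronger loss of luciferase signal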

Q: With `Nc1nonc1C(=O)NCCNCc1c(OCc2ccccc2F)ccc2ccccc12` as the molecule, how does the “activity change, negative = inhibition” value read?
A: The value was 49.9% (inactive).

Q: With `C[C@@H]1CN([C@H](C)CO)S(=O)(=O)c2ccc(C#Cc3cccc(F)c3)cc2O[C@@H]1CN(C)C(=O)CN1CCOCC1` as the molecule, how does the “activity change, negative = inhibition” value read?
A: The value was 40% (inactive).

Q: With `COc1ccc(C(=O)NCCc2ccc(Cl)cc2)cc1S(=O)(=O)N1CCCCC1C` (stereo not drawn) as the molecule, how does the “activity change, negative = inhibition” value read?
A: Its value is -12.6% (inactive).

Q: Which “activity change, negative = inhibition” value does the source give for `CCOC(=O)[C@@H]1[C@H]2COc3cc(OC)ccc3[C@H]2N2C(=O)N(c3ccc(C(F)(F)F)cc3)C(=O)[C@]12C` here?
A: The value was 90% [at 16 µM] (inactive).

Q: With `Cc1ccc(-c2nnc(N3CCN(C(=O)COc4ccccc4)CC3)c3ccccc23)cc1` as the molecule, how does the “activity change, negative = inhibition” value read?
A: Its value is -11% (inactive).

Q: With `Cc1ccccc1S(=O)(=O)NC(=O)C1(C)CCN1C(=O)CCc1ccc(Cl)cc1Cl` (stereo not drawn) as the molecule, how does the “activity change, negative = inhibition” value read?
A: The value was 56.4% (inactive).

Q: For `CCCCS(=O)(=O)N1CCN(C(=O)C(=O)c2cccc(C(F)(F)F)c2)CC1`, which “activity change, negative = inhibition” value is on record?
A: The value was -8.5% (inactive).

Q: With `CCn1c(/C=C/N(C)c2ccccc2)[n+](CC)c2ccc(Cl)cc21` as the molecule, how does the “activity change, negative = inhibition” value read?
A: The value was 17.2% (inactive).

Q: With `N#Cc1ccc(CN2CCN(C(=O)CNC(=O)Cc3cccc4ccccc34)CC2)cc1` as the molecule, how does the “activity change, negative = inhibition” value read?
A: The value was 18.8% (inactive).

Q: Which “activity change, negative = inhibition” value does the source give for `CCOC(=O)[C@@H]1[C@H]2COc3cc(OC)ccc3[C@H]2N2C(=O)N(c3cccc(F)c3)C(=O)[C@@]12C` here?
A: Its value is 61.2% (inactive).

Q: Which “activity change, negative = inhibition” value does the source give for `C[C@@H]1CN([C@H](C)CO)C(=O)c2cccc(NC(=O)c3ccncc3)c2O[C@@H]1CN(C)Cc1ccc(C(=O)O)cc1` here?
A: Its value is 5.66% (inactive).

Q: For `COc1ccc(NC(=O)C2(C)CCN2Cc2ccccc2OC(F)F)cc1OC` (stereo not drawn), which “activity change, negative = inhibition” value is on record?
A: The value was 47.8% (inactive).

Q: For `O=C(Nc1nc(COc2ccccc2)cs1)C12CC3CC(CC(C3)C1)C2`, which “activity change, negative = inhibition” value is on record?
A: The value was 41.1% (inactive).

Q: Which “activity change, negative = inhibition” value does the source give for `Cc1nn(C)c(C)c1CN(C)S(=O)(=O)c1ccc2ccccc2c1` here?
A: The value was -4.39% (inactive).

Q: For `c1csc(CNc2ncnc3sccc23)c1`, which “activity change, negative = inhibition” value is on record?
A: The value was 0.664% (inactive).

Q: For `CCc1ccc(Nc2n[n+](-c3ccccc3)c(-c3c(Cl)cccc3Cl)s2)cc1`, which “activity change, negative = inhibition” value is on record?
A: Its value is 9% (inactive).

Q: For `COc1ccc(-c2nnc(Nc3nc4c(OC)cccc4s3)o2)cc1`, which “activity change, negative = inhibition” value is on record?
A: The value was 9.73% (inactive).

Q: Which “activity change, negative = inhibition” value does the source give for `Cc1ccc(Cn2ncc3c(N4CCN(Cc5ccc(Cl)cc5)CC4)ncnc32)cc1` here?
A: The value was 22.3% (inactive).

Q: For `COc1ccccc1S(=O)(=O)n1cc(Cc2ccccc2)c(N)n1`, which “activity change, negative = inhibition” value is on record?
A: Its value is 0.656% (inactive).

Q: With `Cc1cccc(N2CCN(C(=O)CCCSc3nc4ccccc4[nH]3)CC2)c1C` as the molecule, how does the “activity change, negative = inhibition” value read?
A: Its value is 1.12% (inactive).

Q: For `c1csc(-c2csc3ncnc(NCCCN4CCOCC4)c23)c1`, which “activity change, negative = inhibition” value is on record?
A: Its value is -9.92% (inactive).

Q: Which “activity change, negative = inhibition” value does the source give for `COC(=O)C1CCN(C(=O)COC(=O)c2cc(S(=O)(=O)N3CCOCC3)ccc2C)CC1` here?
A: Its value is 6.75% (inactive).

Q: For `CC1CCN(S(=O)(=O)c2cc(C(=O)N3CCN(c4ccccc4)CC3)ccc2Br)CC1`, which “activity change, negative = inhibition” value is on record?
A: Its value is 0.151% (inactive).
